Test results from PubChem BioAssay AID1159580 (chemical genetic matrix, 2015).
Hit rate of the full screen: of about 5,500 compounds, about 2,000 (36%) were called active. Roughly 18% stayed inconclusive and do not appear here. No stated cut-off is given here; in the data, active means normalized growth mostly below about 0.91 (no sharp cut-off); inconclusive means no clear call, values can overlap the other calls; inactive means mostly above about 0.92. The list shows a part of the results.

Assay: chemical genetic growth profiling, strain panel (AID 1159580);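 further: tested at 20 µM; growth read once vehicle control cultures reached saturation at 30 °C; 1 = growth at the plate median or of vehicle wells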
Conditions: growth OD

Measured: normalized growth

Cc1c(C(N)=O)cc([N+](=O)[O-])cc1[N+](=O)[O-]
inactive: S. cerevisiae deletion strains, locus YJR066W, strain TOR1, stronger effect = lower value 0.991 | S. cerevisiae deletion strains, locus YKL009W, strain mrt4, stronger effect = lower value 0.972 | S. cerevisiae deletion strains, locus YKL068W, stronger effect = lower value 0.982 | S. cerevisiae deletion strains, locus YKL085W, strain MDH1 (second series), stronger effect = lower value 1.02 | S. cerevisiae deletion strains, locus YKL085W, strain MDH1, stronger effect = lower value 1.02 | S. cerevisiae deletion strains, locus YKL160W, strain elf1, stronger effect = lower value 0.988 | S. cerevisiae deletion strains, locus YKL190W, strain CNB1, stronger effect = lower value 0.996 | S. cerevisiae deletion strains, locus YKR001C, strain vps1, stronger effect = lower value 0.993 | S. cerevisiae deletion strains, locus YKR026C, strain gcn3, stronger effect = lower value 1.02 | S. cerevisiae deletion strains, locus YKR091W, strain srl3, stronger effect = lower value 1.02 | S. cerevisiae deletion strains, locus YLL001W, strain dnm1, stronger effect = lower value 1.02 | S. cerevisiae deletion strains, locus YLL026W, stronger effect = lower value 1.02 | S. cerevisiae deletion strains, locus YLL041C, strain sdh2, stronger effect = lower value 1.02 | S. cerevisiae deletion strains, locus YLR027C, strain aat2, stronger effect = lower value 1.01 | S. cerevisiae deletion strains, locus YLR039C, strain RIC1, stronger effect = lower value 0.988 | S. cerevisiae deletion strains, locus YLR058C, strain SHM2, stronger effect = lower value 0.99 | S. cerevisiae deletion strains, locus YLR102C, strain apc9, stronger effect = lower value 0.97 | S. cerevisiae deletion strains, locus YLR113W, strain HOG1, stronger effect = lower value 1.07 | S. cerevisiae deletion strains, locus YLR221C, strain rsa3, stronger effect = lower value 1.03 | S. cerevisiae deletion strains, locus YLR258W, strain gsy2, stronger effect = lower value 1.04 | S. cerevisiae deletion strains, locus YLR262C, strain YPT6 (second series), stronger effect = lower value 1.02 | S. cerevisiae deletion strains, locus YLR262C, strain YPT6, stronger effect = lower value 1.01 | S. cerevisiae deletion strains, locus YLR268W, strain sec22, stronger effect = lower value 0.979 | S. cerevisiae deletion strains, locus YLR320W, strain mms22, stronger effect = lower value 1.05 | S. cerevisiae deletion strains, locus YLR330W, strain CHS5, stronger effect = lower value 0.994 | S. cerevisiae deletion strains, locus YLR342W, strain FKS1 (second series), stronger effect = lower value 0.984 | S. cerevisiae deletion strains, locus YLR342W, strain FKS1, stronger effect = lower value 1.02 | S. cerevisiae deletion strains, locus YLR357W, strain rsc2, stronger effect = lower value 0.999 | S. cerevisiae deletion strains, locus YLR370C, strain arc18, stronger effect = lower value 1.04 | S. cerevisiae deletion strains, locus YLR371W, strain rom2, stronger effect = lower value 0.963 | S. cerevisiae deletion strains, locus YLR384C, strain iki3, stronger effect = lower value 1.03 | S. cerevisiae deletion strains, locus YLR418C, strain cdc73, stronger effect = lower value 0.972 | S. cerevisiae deletion strains, locus YML016C, strain PPZ1, stronger effect = lower value 0.989 | S. cerevisiae deletion strains, locus YML032C, strain rad52, stronger effect = lower value 0.978 | S. cerevisiae deletion strains, locus YML120C, strain ndi1, stronger effect = lower value 1.03 | S. cerevisiae deletion strains, locus YML124C, strain tub3, stronger effect = lower value 0.979 | S. cerevisiae deletion strains, locus YMR058W, strain fet3, stronger effect = lower value 1.01 | S. cerevisiae deletion strains, locus YMR078C, strain ctf18, stronger effect = lower value 0.976 | S. cerevisiae deletion strains, locus YMR125W, strain sto1, stronger effect = lower value 0.962 | S. cerevisiae deletion strains, locus YMR129W, stronger effect = lower value 1.02 | S. cerevisiae deletion strains, locus YMR205C, strain PFK2, stronger effect = lower value 1 | S. cerevisiae deletion strains, locus YMR223W, strain ubp8, stronger effect = lower value 0.98 | S. cerevisiae deletion strains, locus YMR231W, strain pep5, stronger effect = lower value 1.03 | S. cerevisiae deletion strains, locus YMR263W, strain SAP30, stronger effect = lower value 0.997 | S. cerevisiae deletion strains, locus YMR307W, strain GAS1, stronger effect = lower value 1.02 | S. cerevisiae deletion strains, locus YNL067W, strain RPL9B, stronger effect = lower value 1.01 | S. cerevisiae deletion strains, locus YNL071W, strain lat1, stronger effect = lower value 1.02 | S. cerevisiae deletion strains, locus YNL128W, strain TEP1, stronger effect = lower value 0.965 | S. cerevisiae deletion strains, locus YNL183C, strain NPR1, stronger effect = lower value 0.98 | S. cerevisiae deletion strains, locus YNL209W, strain ssb2, stronger effect = lower value 1.02 | S. cerevisiae deletion strains, locus YNL233W, strain BNI4, stronger effect = lower value 1.01 | S. cerevisiae deletion strains, locus YNL248C, strain rpa49, stronger effect = lower value 0.923 | S. cerevisiae deletion strains, locus YNL250W, strain rad50, stronger effect = lower value 0.985 | S. cerevisiae deletion strains, locus YNL271C, strain bni1, stronger effect = lower value 0.97 | S. cerevisiae deletion strains, locus YNL298W, strain CLA4, stronger effect = lower value 0.975 | S. cerevisiae deletion strains, locus YNL307C, strain MCK1, stronger effect = lower value 0.978 | S. cerevisiae deletion strains, locus YNL322C, strain KRE1 (second series), stronger effect = lower value 1.03 | S. cerevisiae deletion strains, locus YNL322C, strain KRE1, stronger effect = lower value 0.991 | S. cerevisiae deletion strains, locus YNR049C, strain mso1, stronger effect = lower value 1.02 | S. cerevisiae deletion strains, locus YNR052C, strain pop2, stronger effect = lower value 0.966 | S. cerevisiae deletion strains, locus YOL006C, strain TOP1, stronger effect = lower value 0.984 | S. cerevisiae deletion strains, locus YOL012C, strain htz1 0.838 | S. cerevisiae deletion strains, locus YOL147C, strain pex11, stronger effect = lower value 0.978 | S. cerevisiae deletion strains, locus YOR001W, strain rrp6, stronger effect = lower value 1.03 | S. cerevisiae deletion strains, locus YOR061W, strain CKA2, stronger effect = lower value 0.99 | S. cerevisiae deletion strains, locus YOR069W, strain VPS5, stronger effect = lower value 0.981 | S. cerevisiae deletion strains, locus YOR070C, strain gyp1, stronger effect = lower value 1.02 | S. cerevisiae deletion strains, locus YOR080W, strain dia2, stronger effect = lower value 1.03 | S. cerevisiae deletion strains, locus YOR083W, strain WHI5, stronger effect = lower value 0.985 | S. cerevisiae deletion strains, locus YOR106W, strain vam3, stronger effect = lower value 0.981 | S. cerevisiae deletion strains, locus YOR136W, strain idh2, stronger effect = lower value 0.976 | S. cerevisiae deletion strains, locus YOR144C, strain elg1, stronger effect = lower value 0.978 | S. cerevisiae deletion strains, locus YOR184W, strain ser1, stronger effect = lower value 0.986 | S. cerevisiae deletion strains, locus YOR231W, strain MKK1, stronger effect = lower value 1.05 | S. cerevisiae deletion strains, locus YOR265W, strain rbl2, stronger effect = lower value 1.01 | S. cerevisiae deletion strains, locus YOR270C, strain vph1, stronger effect = lower value 1.01 | S. cerevisiae deletion strains, locus YOR290C, strain snf2, stronger effect = lower value 1.03 | S. cerevisiae deletion strains, locus YOR316C, strain cot1, stronger effect = lower value 0.965 | S. cerevisiae deletion strains, locus YPL051W, strain arl3, stronger effect = lower value 1.01 | S. cerevisiae deletion strains, locus YPL078C, strain atp4, stronger effect = lower value 0.974 | S. cerevisiae deletion strains, locus YPL106C, strain sse1, stronger effect = lower value 1.06 | S. cerevisiae deletion strains, locus YPL240C, strain hsp82, stronger effect = lower value 1.02 | S. cerevisiae deletion strains, locus YPL241C, strain CIN2, stronger effect = lower value 0.991 | S. cerevisiae deletion strains, locus YPL256C, strain CLN2, stronger effect = lower value 1.05 | S. cerevisiae deletion strains, locus YPR119W, strain clb2, stronger effect = lower value 0.982 | S. cerevisiae deletion strains, locus YPR141C, strain kar3, stronger effect = lower value 0.974 | S. cerevisiae deletion strains, locus YPR163C, strain tif3, stronger effect = lower value 0.975 | S. cerevisiae deletion strains, locus YPR167C, strain met16, stronger effect = lower value 0.981 | S. cerevisiae deletion strains, strain wtn01, stronger effect = lower value 0.971 | S. cerevisiae strains, strain wild type, stronger effect = lower value 0.996
